This note sets out measurements from PubChem BioAssay (NCATS).

What all share (experiment): qHTS profiling for inhibitors of Plasmodium falciparum proliferation (AID 504749); note: nearly all actives have a fitted effect of over 60% in size
Common to all, as to conditions: P. falciparum in erythrocytes, SYBR Green DNA, 72 h; series mostly up to 28.7 µM

Experiment [1] relates to CP250. The method, boiled down:
(§1)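 Quantitative HTS: compounds pinned into medium, infected erythrocytes added (0.3% parasitemia, 2.5% hematocrit), 72 h culture at 37 C under 5% CO2. Saponin/Triton lysis with SYBR Green I, overnight RT, then fluorescence read.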

Experiment [2] has as its system CP252. In outline: as §1
For experiment [3], the system named is CP256. In outline: as §1
In experiment [4] the test system is CP260. The method, boiled down: as §1
The test system of experiment [5] is CP262. In outline: as §1
Experiment [6] deals with CP265. The method, boiled down: as §1
In experiment [7] the test system is CP266. The method, boiled down:
as §1

Experiment [8] concerns CP268. The method, boiled down:
as §1

Experiment [9] deals with CP269. In outline:
as §1

Experiment [10] deals with CP286. The method, boiled down: as §1

Inconclusive results are not listed. Calls of active or inactive are those of the source. Calls come from the whole dose curve; as a rule, active = well fitted inhibition curve with a large enough effect; inconclusive = small, poorly fitted or top-dose-only effect; inactive = flat fitted curve, though single readings scatter.
Potency is the fitted concentration of half-maximal effect.

Turning to `Clc1ccc2nsnc2c1NC1=NCCN1`, the Potency result in experiment [1], in experiment [2], in [3], in experiment [4], in experiment [5] and in experiment [6] was “inactive” in each case. Moreover, the Potency result in experiment [7], in experiment [8], in experiment [9] and in experiment [10] was “inactive” each time.
For the compound `CN1CCC(=C2c3ccccc3C=Cc3ccccc32)CC1`, the Potency result in experiment [1], in experiment [2], in experiment [3], in experiment [4], in [5] and in experiment [6] was “inactive” in each case. Further, the Potency entry in experiment [7] and in [10] was “inactive” in each case.
Take `O=C1N(c2ccccc2)c2ccccc2C1(Cc1ccncc1)Cc1ccncc1`: the Potency entry in [1], in experiment [2], in experiment [3], in [4], in experiment [5] and in [6] was “inactive” throughout. Further, the Potency entry in [7], in experiment [8], in [9] and in experiment [10] was “inactive” each time.
For the compound `Cc1ccc(C(=O)Nc2ccc(S(=O)(=O)O)c3cc(S(=O)(=O)O)cc(S(=O)(=O)O)c23)cc1NC(=O)c1cccc(NC(=O)Nc2cccc(C(=O)Nc3cc(C(=O)Nc4ccc(S(=O)(=O)O)c5cc(S(=O)(=O)O)cc(S(=O)(=O)O)c45)ccc3C)c2)c1`, the Potency result in experiment [1], in experiment [2], in experiment [3], in experiment [4], in [5] and in experiment [6] was “inactive” each time. Besides, the Potency result in experiment [7], in experiment [8], in [9] and in experiment [10] was “inactive” throughout.
For `Cn1c(=O)c2c(ncn2C)n(C)c1=O`, the Potency entry in experiment [1], in experiment [2], in experiment [3], in experiment [4], in [5] and in experiment [6] was “inactive” each time. For the same compound, the Potency result in [7], in experiment [8], in experiment [9] and in experiment [10] was “inactive” throughout.
Regarding `Cc1cnc(C(=O)NCCc2ccc(S(=O)(=O)NC(=O)NC3CCCCC3)cc2)cn1`, the Potency entry in experiment [1], in experiment [2], in experiment [3], in [4], in [5] and in experiment [6] was “inactive” throughout. Besides, the Potency entry in experiment [7], in experiment [8], in experiment [9] and in experiment [10] was “inactive” each time.
Take `Nc1nnc(-c2cccc(Cl)c2Cl)c(N)n1`: the Potency entry in experiment [1], in experiment [2], in experiment [3], in [4], in experiment [5] and in [6] was “inactive” each time. The Potency entry in [7], in [8], in [9] and in [10] was “inactive” throughout.
With `COc1ccccc1N1CCN(CC(O)COc2cccc3ccccc23)CC1` (stereo unspecified), the Potency result in [1], in experiment [2], in experiment [3], in [4], in experiment [5] and in [6] was “inactive” throughout. The Potency entry in experiment [7], in experiment [8], in experiment [9] and in experiment [10] was “inactive” in each case.
Turning to `NS(=O)(=O)c1cc2c(cc1Cl)NCNS2(=O)=O`, the Potency entry in experiment [1], in experiment [2], in experiment [3], in [4], in [5] and in experiment [6] was “inactive” in each case. Also, the Potency result in experiment [7], in experiment [8], in experiment [9] and in experiment [10] was “inactive” each time.
Take `NC(=O)NO`: the Potency entry in [1], in [2], in experiment [3], in [4], in experiment [5] and in [6] was “inactive” throughout. For the same compound, the Potency result in [7], in [8], in [9] and in [10] was “inactive” in each case.
With `Cc1cc(C(C)(C)C)cc(C)c1CC1=NCCN1`, the Potency result in [1], in [2], in experiment [3], in [4], in experiment [5] and in [6] was “inactive” each time. Besides, the Potency entry in experiment [7], in experiment [9] and in [10] was “inactive” each time.
For the compound `CC(C)C(=O)Nc1ccc([N+](=O)[O-])c(C(F)(F)F)c1`, the Potency entry in [1], in experiment [2], in experiment [3], in [4], in [5] and in experiment [6] was “inactive” each time. Moreover, the Potency result in [7], in [8], in [9] and in experiment [10] was “inactive” in each case.
On to `COc1ccc2[nH]cc(CCNC(C)=O)c2c1`, for which the Potency entry in experiment [1], in [2], in [3], in [4], in experiment [5] and in [6] was “inactive” in each case. In addition, the Potency result in [7], in experiment [8], in experiment [9] and in experiment [10] was “inactive” in each case.
Regarding `Cc1cn([C@H]2C[C@H](N=[N+]=[N-])[C@@H](CO)O2)c(=O)[nH]c1=O`, the Potency entry in experiment [1], in experiment [2], in experiment [3], in experiment [4], in experiment [5] and in experiment [6] was “inactive” in each case. Besides, the Potency result in [7], in experiment [8], in [9] and in [10] was “inactive” in each case.
On to `CC(CCc1ccc(O)cc1)NCCc1ccc(O)c(O)c1` (stereo unspecified), for which the Potency entry in experiment [1], in [2], in [3], in [4], in experiment [5] and in experiment [6] was “inactive” in each case. Further, the Potency entry in [7], in [8], in [9] and in experiment [10] was “inactive” each time.
For the compound `CCOC(=O)C(C)(C)Oc1ccc(Cl)cc1`, the Potency entry in experiment [1], in experiment [2], in experiment [3], in experiment [4], in experiment [5] and in experiment [6] was “inactive” in each case. Moreover, the Potency result in [7], in experiment [8], in experiment [9] and in experiment [10] was “inactive” each time.
For the compound `COc1ccccc1OCC(O)CN1CCN(CC(=O)Nc2c(C)cccc2C)CC1` (stereo unspecified), the Potency entry in [1], in experiment [2], in experiment [3], in experiment [4], in experiment [5] and in experiment [6] was “inactive” in each case. Further, the Potency result in [7], in experiment [8], in [9] and in [10] was “inactive” throughout.
For `NCCc1cnc[nH]1`, the Potency result in [1], in experiment [2], in experiment [3], in experiment [4], in experiment [5] and in [6] was “inactive” throughout. Further, the Potency result in experiment [7], in experiment [8], in experiment [9] and in [10] was “inactive” throughout.
On to `NC(=O)OCC(COC(N)=O)c1ccccc1`, for which the Potency entry in [1], in experiment [2], in [3], in experiment [4], in experiment [5] and in [6] was “inactive” throughout. Further, the Potency entry in [7], in [8], in experiment [9] and in experiment [10] was “inactive” throughout.
For the compound `CC[N+](CC)(CC)CCOc1cccc(OCC[N+](CC)(CC)CC)c1OCC[N+](CC)(CC)CC`, the Potency entry in experiment [1], in experiment [2], in [3], in experiment [4], in experiment [5] and in experiment [6] was “inactive” in each case. For the same compound, the Potency entry in [7], in [8], in experiment [9] and in [10] was “inactive” in each case.
In the case of `CN(CCOc1ccc(NS(C)(=O)=O)cc1)CCc1ccc(NS(C)(=O)=O)cc1`, the Potency entry in [1], in [2], in [3], in experiment [4], in experiment [5] and in experiment [6] was “inactive” throughout. The Potency entry in [7], in experiment [8], in experiment [9] and in [10] was “inactive” each time.
With `CCCNCC(O)COc1ccccc1C(=O)CCc1ccccc1` (stereo unspecified), the Potency was 1000 nM (active) in [1]; 631 nM (active) in experiment [2]; 1000 nM (active) in experiment [3]; 891 nM (active) in experiment [4]; 4780 nM (active) in experiment [5]; 355 nM (active) in [6]. For the same compound, the Potency in [7] was 10700 nM (active); in experiment [8] it was 4260 nM (active); in experiment [9] it was 3790 nM (active); in experiment [10], 1580 nM (active).
As to `CS(=O)(=O)Nc1ccc([N+](=O)[O-])cc1Oc1ccccc1`, the Potency result in experiment [1], in experiment [2], in experiment [3], in experiment [4], in [5] and in [6] was “inactive” throughout. For the same compound, the Potency entry in [7], in experiment [8], in experiment [9] and in experiment [10] was “inactive” in each case.
As to `CN1C(C(=O)Nc2ccccn2)=C(O)c2ccccc2S1(=O)=O`, the Potency result in [1], in experiment [2], in experiment [3], in experiment [4], in experiment [5] and in experiment [6] was “inactive” in each case. The Potency entry in [7], in experiment [8], in experiment [9] and in [10] was “inactive” throughout.
Consider `O=c1c(-c2ccc(O)cc2)coc2cc(O)cc(O)c12`, for which the Potency result in experiment [1], in [2], in experiment [3], in experiment [4], in [5] and in [6] was “inactive” each time. Besides, the Potency result in experiment [7], in [8], in experiment [9] and in [10] was “inactive” in each case.
For the compound `CN(C)c1nc(N(C)C)nc(N(C)C)n1`, the Potency entry in [1], in experiment [2], in experiment [3], in [4], in experiment [5] and in [6] was “inactive” each time. Further, the Potency result in experiment [7], in experiment [8], in [9] and in experiment [10] was “inactive” throughout.
For the compound `CN1CCN2c3ccccc3Cc3ccccc3C2C1` (stereo unspecified), the Potency result in experiment [1], in experiment [2], in experiment [3], in [4], in experiment [5] and in experiment [6] was “inactive” throughout. In addition, the Potency entry in experiment [7], in [8], in [9] and in [10] was “inactive” in each case.
As to `CCOC(=O)c1ncn2c1CN(C)C(=O)c1cc(F)ccc1-2`, the Potency entry in experiment [1], in experiment [2], in experiment [3], in experiment [4], in experiment [5] and in experiment [6] was “inactive” each time. For the same compound, the Potency entry in [8], in [9] and in experiment [10] was “inactive” each time.
As for `Cc1cc(C(C)(C)C)c(O)c(C)c1CC1=NCCN1`, the Potency result in experiment [1], in experiment [2], in [3], in experiment [4], in experiment [5] and in [6] was “inactive” in each case. Further, the Potency result in experiment [7], in experiment [8], in experiment [9] and in experiment [10] was “inactive” each time.
Turning to `CC(C)(C)C(=O)Oc1ccc(S(=O)(=O)Nc2ccccc2C(=O)NCC(=O)O)cc1`, the Potency entry in experiment [1], in experiment [2], in experiment [3], in [4], in experiment [5] and in [6] was “inactive” each time. Besides, the Potency entry in experiment [7], in experiment [8], in experiment [9] and in [10] was “inactive” each time.
As to `C[C@](N)(Cc1ccc(O)c(O)c1)C(=O)O`, the Potency entry in experiment [1], in experiment [2], in experiment [3], in [4], in experiment [5] and in experiment [6] was “inactive” in each case. Further, the Potency result in experiment [7], in experiment [8], in [9] and in experiment [10] was “inactive” each time.
In the case of `Cn1c(=O)c2[nH]cnc2n(C)c1=O`, the Potency result in experiment [1], in experiment [2], in experiment [3], in experiment [4], in [5] and in experiment [6] was “inactive” throughout. In addition, the Potency result in [7], in [8], in [9] and in experiment [10] was “inactive” throughout.
